Several values for one entry are separate records, joined by “and”; a condition that tells them apart may be missing. Identical values can stand only once. Activity calls are given as the source filed them. The calls were made as follows: active = hit-call score of the fitted dose curve at least 0.9, where 1 is the maximum; inactive = score below 0.9.
These compounds were tested on urokinase plasminogen activator (uPA), PLAU (gene 5328) (assay: BSK_BE3C_uPA: BioMAP Diversity Plus: BE3C Assay for urokinase plasminogen activator (uPA) Biomarker Activity (AID 2283038)). Conditions: primary human bronchial epithelial cells; actives raise or lower the signal.
Method: BSK_BE3C is a cell-based, multiplexed-readout assay that uses bronchial epithelial cell, a human lung primary cell, with measurements taken at 24 hours after chemical dosing in a 96-well plate.BSK_BE3CA is an assay component measured in the BSK_BE3C assay. It measures uPA antibody related to regulation of gene expression using ELISA technology.Data from the assay component BSK_BE3CA was analyzed into 1 assay endpoint. This assay endpoint, BSK_BE3CA, was analyzed with bidirectional fitting relative to DMSO as the negative control and baseline of activity. Using a type of binding reporter, gain or loss-of-signal activity can be used to understand changes in the signaling as they relate to the gene PLAU. Furthermore, this assay endpoint can be referred to as a primary readout, because this assay has produced multiple assay endpoints where this one serves a signaling function. To generalize the intended target to other relatable targets, this assay endpoint is annotated to the protease intended target family, where the subfamily is serine protease.
The levels of cell surface (or secreted, indicated by the prefix "s") biomarker endpoints were measured by ELISA. Overt cytotoxicity to cells in confluent adherent cultures (all systems other than the BT system) was assessed by measuring total protein levels using sulforhodamine B (SRB) staining in parallel cultures at the time of biomarker measurements, indicated as SRB endpoints. For proliferation assays for adherent cell types, individual cell types are cultured at sub-confluence and relative cell numbers quantified by SRB staining at time points optimized for each system (48 h: 3C and CASM3C systems; 72 h: BT and HDF3CGF systems; 96 h: SAg system). SRB was performed by staining cells with 0.1% SRB after fixation with 10% TCA and reading wells at 560 nm.Viability and proliferation of PBMC (T cells) was quantified by Alamar Blue reduction for the SAg and BT systems. For PBMC viability (referred to as PBMC Cytotoxicity within the assay endpoint names), cells were plated (75,000/well in a 96-well plate) and then chemical samples added for 1 h before addition of activators, SEB and TSST-1 (20 ng/mL final concentration each). Cells were incubated for 90 h. Then, Alamar Blue (20 uL/well) (Invitrogen, Cat DAL1100) was added for 6 h, and the plates were read with a fluorescence microplate reader at 546/580 nm (excitation/emission). For PBMC proliferation, cells were plated and activated as above but incubated for only 16 h prior to addition of Alamar Blue. Plates were read after 6 h.

| Structure (SMILES) | outcome | AC50 |
| --- | --- | --- |
| CC(=O)c1ccc(C)cc1 | inactive | – |
| C=C(F)C(=O)OC(C(F)(F)F)C(F)(F)F | inactive | – |
| CCCO[Si](OCCC)(OCCC)OCCC | inactive | – |
| CCOC(=O)C=Cc1ccccc1 | inactive | – |
| C=C(C)C(=O)OCCC(F)(F)C(F)(F)C(F)(F)C(F)(F)C(F)(F)C(F)(F)C(F)(F)C(F)(F)F | inactive | – |
| CC(C)CCCC(C)(C)O | inactive | – |
| CCOC(=O)CCCCCCCCC(=O)OCC | inactive | – |
| CCCCCCCC1CCCC1=O (stereo not given) | – | 32.4 µM (active) |
| O=S1(=O)CC(Cl)(Cl)C(Cl)(Cl)C1 | – | 1.08 µM (active) |
| CC(C)Cc1ccc(C(C)C(=O)O)cc1 (stereo not given) | inactive | – |
| COC(=O)c1ccc(C(=O)OC)cc1 | inactive | – |
| c1ccc(OCCOc2ccccc2)cc1 | inactive | – |
| CC/C(=C(\c1ccccc1)c1ccc(OCCN(C)C)cc1)c1ccccc1 | – | 9.63 µM (active) and 7.45 µM (active) |
| C[C@]12CC[C@@H]3c4ccc(O)cc4CC[C@H]3[C@@H]1CC[C@@H]2O | inactive | – |
| Nc1ccc(N)c([N+](=O)[O-])c1 | inactive | – |
| CCCCCCCCCCCCS | inactive | – |
| O=C(O)C(F)(F)OC(F)(F)C(F)(F)OC(F)(F)C(F)(F)C(F)(F)C(F)(F)F | inactive | – |
| CC(C)(CO)CO | inactive | – |
| O=S(=O)(O)C(F)(F)C(F)(F)OC(F)(F)C(F)(F)F | inactive | – |
| C#C[C@]1(O)CC[C@H]2[C@@H]3CCc4cc(O)ccc4[C@H]3CC[C@@]21C | inactive | – |

| Structure (SMILES) | outcome | AC50 |
| --- | --- | --- |
| CCCCCCCCCC(=O)OCC | inactive | – |
| c1ccc(Sc2ccccc2)cc1 | – | 25.6 µM (active) |
| CC(=O)OC(C)(C)C1CC=C(C)CC1 (stereo not given) | inactive | – |
| CCC(=O)OCC=Cc1ccccc1 | inactive | – |
| NC(=O)c1c(Cl)cccc1Cl | inactive | – |
| OCCN1CCOCC1 | inactive | – |
| O=C(c1ccc(OCCN2CCCCC2)cc1)c1c(-c2ccc(O)cc2)sc2cc(O)ccc12 | – | 34 µM (active) |
| CCCCOCCOCCO | inactive | – |
| COc1ccccc1NC(=O)CC(C)=O | inactive | – |
| OCC(F)(OC(F)(F)C(F)(OC(F)(F)C(F)(F)C(F)(F)F)C(F)(F)F)C(F)(F)F (stereo not given) | inactive | – |
| C=C(C)C(N)=O | inactive | – |
| CC(C)(C)c1cccc(O)c1 | inactive | – |
| O=C1OC2(c3ccc(O)cc3Oc3cc(O)ccc32)c2ccccc21 | inactive | – |
| CCn1cc(C(=O)O)c(=O)c2ccc(C)nc21 | inactive | – |
| C=C1CC/C=C(\C)CC[C@@H]2[C@@H]1CC2(C)C | inactive | – |
| CC=CC(=O)C1=C(C)C=CCC1(C)C | inactive | – |
| CC1=CC(C)C(C=O)C(C)C1 (stereo not given) (tested in a mixture with another compound) | inactive | – |
| CC(=O)OCC=C(C)CCC=C(C)CCC=C(C)C | inactive | – |
| c1ccc2c(c1)-c1ccc3ccc4cccc5cc-2c1c3c45 | inactive | – |
| C=CC(=O)OCC(CO)(COC(=O)C=C)COC(=O)C=C | – | 0.631 µM (active) |

Reference: PubChem BioAssay (EPA / NIEHS)
